Reference: article PMC7819943, “Rice protein-binding microarrays: a tool to detect cis-acting elements near promoter regions in rice”
The full ranking holds about 68,000 sequences; the median of “fluorescence intensity (a.u.)” is about 9,100, and the highest 2% start at about 16,000. For the sample, the highest values were picked, then their nearest neighbours and some sequences at random.

Each sequence was assayed against OsWRKY34 (Oryza sativa, UniProt Q0JBA9 1-250) (assay: protein-binding microarray (RPBM); PBS, 2% BSA, 51.3 ng/ul salmon testes DNA, 50 uM zinc acetate, 200 nM TF, 25 C, 1 h; high values mean tight binding). Conditions: protein: recombinant; tags: N-terminal polyhistidine and DsRed monomer fusion (pET32a); label: CyDye5-dUTP incorporated in the synthesized complementary strand; 3' TTTTT single-stranded linker to array surface; dsDNA, one strand shown.
Sequence of OsWRKY34 (Q0JBA9 entry or part of it): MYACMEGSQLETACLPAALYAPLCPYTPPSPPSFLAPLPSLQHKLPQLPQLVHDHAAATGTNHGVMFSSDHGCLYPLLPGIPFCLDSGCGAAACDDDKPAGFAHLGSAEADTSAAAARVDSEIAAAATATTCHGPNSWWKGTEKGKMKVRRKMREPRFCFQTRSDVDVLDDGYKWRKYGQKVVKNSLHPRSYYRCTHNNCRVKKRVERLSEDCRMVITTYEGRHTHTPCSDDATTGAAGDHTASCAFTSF
Method in brief: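 Per-feature fluorescence intensity (arbitrary units), read on an Axon 4000B scanner, is the binding signal. Transcription factors carrying an N-terminal polyhistidine tag and DsRed fusion were expressed in E. coli BL21-CodonPlus and purified on Ni–NTA. A custom Agilent array, made double-stranded by primer extension with Cy5-dUTP and blocked with 2% BSA, was incubated with 200 nM protein in PBS, 2% BSA, salmon testes DNA and 50 µM zinc acetate at 25 °C for 1 h and then washed.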

Sequence | binding signal
GCCGAGCCGCGTCCCTTTTTCCCATCGCCCACGCAGCGAGCGGAGTCACCTAGTGCAG | 8920 fluorescence intensity (a.u.)
TATCATTATGTCCGAACGGTATACCTTCTTGTATCATTTCCGGAGTCACCTAGTGCAG | 11200 fluorescence intensity (a.u.)
CTCTCATCCGATTCCTGCGTTTTTCCTGTGGTTCAATCATCGGAGTCACCTAGTGCAG | 17900 fluorescence intensity (a.u.)
GGGTGGGGAGGTGGTGGTCGTCGGGCAGGTGGGGAGGATGCGGAGTCACCTAGTGCAG | 23900 fluorescence intensity (a.u.)
ATCACCTTGCTCGATCGCCTCCGTTGTTTTGCACTAAATTCGGAGTCACCTAGTGCAG | 8620 fluorescence intensity (a.u.)
GGAGGGTGCGACAGCCCAATGTATCACTTGCGTTTGTATCCGGAGTCACCTAGTGCAG | 8230 fluorescence intensity (a.u.)
TCGGTTTCATACGTGGGGTCTGTTGGTGGAGGTGTTGCCACGGAGTCACCTAGTGCAG | 9440 fluorescence intensity (a.u.)
GAGGAAATGCCTGGGAGGAGGAGGAGGGACTCGGGGCGGGCGGAGTCACCTAGTGCAG | 13300 fluorescence intensity (a.u.)
TGCTGCTGCTGTTGTTCGTGTATTGCTCCATCTGTGCACGCGGAGTCACCTAGTGCAG | 9920 fluorescence intensity (a.u.)
ATATATATATATATATATGTGTGTATATATATATATATATCGGAGTCACCTAGTGCAG | 8920 fluorescence intensity (a.u.)
ACCTTCTTACCCACTCCACCCACTGACAACGTTGGCCACCCGGAGTCACCTAGTGCAG | 9360 fluorescence intensity (a.u.)
ATGTTTTTCTTTTCTTTCTTCTTTTTTTTGTTTTTGACCTCGGAGTCACCTAGTGCAG | 11900 fluorescence intensity (a.u.)
TACTCCCTTCTTCCTTAGATGTTTGACACCGTTGACTTTTCGGAGTCACCTAGTGCAG | 16900 fluorescence intensity (a.u.)
TATTCCCAGCTGGTAACTCTATCCATTGACGGCTGTGTTTCGGAGTCACCTAGTGCAG | 9650 fluorescence intensity (a.u.)
TGTCAGGTCAAATCGGGGAGGCGGGGTGCGTACCAACGGTCGGAGTCACCTAGTGCAG | 11900 fluorescence intensity (a.u.)
AGGCTATCGTATGACTTTCTTCTGCTTTCATTTGTGTTCACGGAGTCACCTAGTGCAG | 15300 fluorescence intensity (a.u.)
CCGTTTCGAAATGTTTACACCGTTGACTTTTTAGCACATGCGGAGTCACCTAGTGCAG | 30100 fluorescence intensity (a.u.)
ATATAGCCTACTACTAGCTCCAAATCATCTATAGTCAATGCGGAGTCACCTAGTGCAG | 8120 fluorescence intensity (a.u.)
GCCTCGCCTCGCCGCCGGCGGCCACCGTCTCCGCCGCCTCCGGAGTCACCTAGTGCAG | 8800 fluorescence intensity (a.u.)
TGGTGTGTTTTTTGGGATGTTTCGGTAGGTATTTTGTGATCGGAGTCACCTAGTGCAG | 12000 fluorescence intensity (a.u.)
TTTTCTTTCCTTTATTATTTTCTTTATCCTTTTTTTCTCCCGGAGTCACCTAGTGCAG | 9250 fluorescence intensity (a.u.)

Sequence | binding signal
GGGCTGACGGGTGGGGTCCATGTTGTTTTCCTCTTAGGCACGGAGTCACCTAGTGCAG | 23000 fluorescence intensity (a.u.)
CTCCTCGCCTTCTTCTCCATCTCCATCTCGCATCTTCTCTCGGAGTCACCTAGTGCAG | 11400 fluorescence intensity (a.u.)
TTTTTTTCAATTCGTTTTTTTTTCATTTTTCATCGTCTTTCGGAGTCACCTAGTGCAG | 8400 fluorescence intensity (a.u.)
CAACAACATCATCATCGCTCACATCCGCATCTCCACACAACGGAGTCACCTAGTGCAG | 13500 fluorescence intensity (a.u.)
GGGGTGGTGGTGGTGGCGGCGGCAGTGTTGTTGGTCGCCGCGGAGTCACCTAGTGCAG | 13500 fluorescence intensity (a.u.)
TGAGGTGAGGGCAGGGGCAGGGGCAGGGCGGACTGGCCAACGGAGTCACCTAGTGCAG | 8680 fluorescence intensity (a.u.)
TCTATATTGCTATTTTCATTTTAAAACTATTTCTTGCCACCGGAGTCACCTAGTGCAG | 10300 fluorescence intensity (a.u.)
GAATTTTGCTTTGGTTCAACCTTTTTTCTCTTCTTTCTCTCGGAGTCACCTAGTGCAG | 9740 fluorescence intensity (a.u.)
TTAACTTTTTAGTACGTGTTTGACCATTCGTATTATTCAACGGAGTCACCTAGTGCAG | 9020 fluorescence intensity (a.u.)
GTGGTCCGGTGGTGGGGTGATGGGGCGTGGCGGTTCTGTCCGGAGTCACCTAGTGCAG | 15400 fluorescence intensity (a.u.)
TTTGTCGTTGCTTCCCTTCTTGGAGACCTTGCCTTGAAGACGGAGTCACCTAGTGCAG | 8090 fluorescence intensity (a.u.)
CCCGTCAACGCCACCTCACCGTTGACGTTGCCACTCTCTTCGGAGTCACCTAGTGCAG | 16800 fluorescence intensity (a.u.)
CTCTCTTTTCCTTTTCTAATTTTAGATTTTATTTTATTTTCGGAGTCACCTAGTGCAG | 8600 fluorescence intensity (a.u.)
TTAGTATAGCTGTATTCTTCCCAACTTCCTATTTTCCTCTCGGAGTCACCTAGTGCAG | 8540 fluorescence intensity (a.u.)
TCTTCGGTTTACTTATGTCCTGGCTGGTTGGGAGGGGACACGGAGTCACCTAGTGCAG | 19100 fluorescence intensity (a.u.)
CAGGATTGCTTGGAGATTCGTGCGGGGACGCGCGGGGTGACGGAGTCACCTAGTGCAG | 9720 fluorescence intensity (a.u.)
ACCTATCTTTCTCTATTTTTTATTTTTTTAGCGAAACACACGGAGTCACCTAGTGCAG | 9780 fluorescence intensity (a.u.)
AGCCACAAATCCTTATTCGTTCAATTGTTTTTCTTCCTCTCGGAGTCACCTAGTGCAG | 8140 fluorescence intensity (a.u.)
TCTTTCTCTCTCTTGCTGCCGTTGAGGGATTTGGGGTGAACGGAGTCACCTAGTGCAG | 10000 fluorescence intensity (a.u.)
TTTTGCCATCTGGTAATCCCTCTACCACCAACAGCTACAACGGAGTCACCTAGTGCAG | 9220 fluorescence intensity (a.u.)
ATCCCACCGTGGCGCCACCCTATTGGGCCCTACTCTTCAGCGGAGTCACCTAGTGCAG | 8780 fluorescence intensity (a.u.)

Sequence | binding signal
GACGCCGTTAACTTTTTCTCACATGTTTAACCATTCGTCTCGGAGTCACCTAGTGCAG | 12700 fluorescence intensity (a.u.)
CCGTATTTTAATATATGACGTCGTTGACTTTTTAACCAACCGGAGTCACCTAGTGCAG | 27300 fluorescence intensity (a.u.)
GTTGGGAAGGAAAGGGAGGGGTTGGTGCTCTCCTCCTCTTCGGAGTCACCTAGTGCAG | 9740 fluorescence intensity (a.u.)
CGATCTCTCTCTCTCACACACCCGCCTCACCCTCACCGCCCGGAGTCACCTAGTGCAG | 10800 fluorescence intensity (a.u.)
AGCTTCAACCTCTTGTAACTTTCCTTTGAGTATATCTCTCCGGAGTCACCTAGTGCAG | 10200 fluorescence intensity (a.u.)
GTGTTTCCCATGGTTTGCACCAGTCTCCTCTGATGCAGTCCGGAGTCACCTAGTGCAG | 26400 fluorescence intensity (a.u.)
TCCTTTGACTTTTTAACCAGCTGTCTACTAGTAGTACTACCGGAGTCACCTAGTGCAG | 17800 fluorescence intensity (a.u.)
CGTAGGCCACGCCACCTCACCCTGTTGACCGAGTCAAACCCGGAGTCACCTAGTGCAG | 11900 fluorescence intensity (a.u.)
TATTTTCCTACCATTTGATTTATTGTTAAATATACTTTTTCGGAGTCACCTAGTGCAG | 10200 fluorescence intensity (a.u.)
ATGATAGGTCCTGGACTCACAAGTTATTGAGAACGGCACGCGGAGTCACCTAGTGCAG | 50900 fluorescence intensity (a.u.)
AGGTAGTCAAGGTGGACTTATTCCTTTTGTTTCTTCCATTCGGAGTCACCTAGTGCAG | 8900 fluorescence intensity (a.u.)
CGCTTCGCTGACGGTTGTGTGTTGGTGGGTGCAGGGGTGCCGGAGTCACCTAGTGCAG | 12700 fluorescence intensity (a.u.)
CGGCGGCGGCGACCGCGGGTAGGGTGGGTGGCGCGGGCCGCGGAGTCACCTAGTGCAG | 9330 fluorescence intensity (a.u.)
GACGCTGTTGACTTTTTCTCACATGTTTGACCATTCGTCTCGGAGTCACCTAGTGCAG | 28900 fluorescence intensity (a.u.)
AAACCCACCCACCCAGCGCTTCTTCTTTCCTTTCTTTATTCGGAGTCACCTAGTGCAG | 12900 fluorescence intensity (a.u.)
TCTGTATATATTACTACTTGCGTTTCTCTTTCTTTCTTCCCGGAGTCACCTAGTGCAG | 11000 fluorescence intensity (a.u.)
TCCGTTTCGAAATGCTTGACGCCGTTGACTTTTTTAAACACGGAGTCACCTAGTGCAG | 19400 fluorescence intensity (a.u.)
CCTCTAAATTTTAAGATTTTTTTAATCATTTTACCATTTTCGGAGTCACCTAGTGCAG | 65200 fluorescence intensity (a.u.)
TGTGTGTATGCGTTTATAGGAGTAACTGTGTGTGCGTTTACGGAGTCACCTAGTGCAG | 8150 fluorescence intensity (a.u.)
TTCCTGTGTTTTGCAATCCGCTGTTTTACACTTACATTCCCGGAGTCACCTAGTGCAG | 17300 fluorescence intensity (a.u.)
TGCAAGCTCCGCCGTTTGTGTGTAATGGGGTTTCCCAAATCGGAGTCACCTAGTGCAG | 8230 fluorescence intensity (a.u.)

Sequence | binding signal
GTTCCAGCCGCGTTTCCTCTCGCGGCGGCCTCGCCATTTCCGGAGTCACCTAGTGCAG | 9070 fluorescence intensity (a.u.)
ACCCATCCATCGCCAGCCATGCACACCCTCGCTCTGACGACGGAGTCACCTAGTGCAG | 8640 fluorescence intensity (a.u.)
CAACGGCGGTGGCGGCGGCGGCGGCGGCGGGGCGGCGTCGCGGAGTCACCTAGTGCAG | 8370 fluorescence intensity (a.u.)
TTAGTACTATTAATTTGGTGGGGTTGGGTGGGTGCTGTAACGGAGTCACCTAGTGCAG | 16700 fluorescence intensity (a.u.)
GGGGTGGGGTGGAGAGGGTGAAGCGGCGACGGTGACGATGCGGAGTCACCTAGTGCAG | 9870 fluorescence intensity (a.u.)
CGCATAATACTTTTACTTGCACCAATCAAGTACACGCTCTCGGAGTCACCTAGTGCAG | 9320 fluorescence intensity (a.u.)
GCGCGCGCCGGCCTCCGTCTTCCTCCGCGGGTGCGCCACCCGGAGTCACCTAGTGCAG | 10400 fluorescence intensity (a.u.)
GCCGCCATCGTTCCTGTTCGCCGCCCGTTGTCCTTCCAATCGGAGTCACCTAGTGCAG | 13000 fluorescence intensity (a.u.)
ATTTTGCCCCTTGTTGATCACCACAGAAGAACATGTGCTACGGAGTCACCTAGTGCAG | 9790 fluorescence intensity (a.u.)
GGCTCAACAAATAATGTGAAGATCTCTCATTTTCATTTTCCGGAGTCACCTAGTGCAG | 8050 fluorescence intensity (a.u.)
TGTTTGACGCCGTTGACTTTTTTAAACATGTTTGACCATTCGGAGTCACCTAGTGCAG | 34200 fluorescence intensity (a.u.)
AATCCATAATTAGTAAATATTTACTGTAGCACCATATTGTCGGAGTCACCTAGTGCAG | 9810 fluorescence intensity (a.u.)
TCAATTATTCAGGGTTTCTTCTGGTTCTTGTCTCGCCATGCGGAGTCACCTAGTGCAG | 8630 fluorescence intensity (a.u.)
CTCTCTCTCTCTCTCTCTCTCTCTCTCCAACGCGCGCGCGCGGAGTCACCTAGTGCAG | 8700 fluorescence intensity (a.u.)
CGGGGTGGGAGCAGGGGTCGCGCGGCGGGGTGCGGCCATGCGGAGTCACCTAGTGCAG | 10100 fluorescence intensity (a.u.)
CAAGTTATTGACTTTTGGTCATGATGTTACTATTCATCTTCGGAGTCACCTAGTGCAG | 9120 fluorescence intensity (a.u.)
AACTCATCTGACAGTGATCCATCGTCCTTTTTCTTTGACTCGGAGTCACCTAGTGCAG | 10100 fluorescence intensity (a.u.)
TTCTTTTCTTTTTTTCTTTGCGGGGATTTCATATAGGATTCGGAGTCACCTAGTGCAG | 8510 fluorescence intensity (a.u.)
TTTAACCTAAACCACATGTGAATTTCTTCTTATGTATTCCCGGAGTCACCTAGTGCAG | 8700 fluorescence intensity (a.u.)
GCCTACTTAAATTACATTTCCGCACCCACACCACACACACCGGAGTCACCTAGTGCAG | 11400 fluorescence intensity (a.u.)
TGCAGTGGCTCCGTCGCTCAGTGAACATCCAGTCCCATTTCGGAGTCACCTAGTGCAG | 9900 fluorescence intensity (a.u.)
